The list is not random: actives were taken first. Their share in the collection is about 2.9%.
APOBEC3A inh: human APOBEC3A DNA deaminase inhibition | inhibition, % at 20 µM | P31941 | 0.41% of 330,000 active | recombinant A3A, FAM/TAMRA ssDNA deamination fluorescence;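 active means at least 40% inhibition at 20 µM here, with at most 30% in a related deaminase screen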
Target sequence (P31941 whole entry, looked up): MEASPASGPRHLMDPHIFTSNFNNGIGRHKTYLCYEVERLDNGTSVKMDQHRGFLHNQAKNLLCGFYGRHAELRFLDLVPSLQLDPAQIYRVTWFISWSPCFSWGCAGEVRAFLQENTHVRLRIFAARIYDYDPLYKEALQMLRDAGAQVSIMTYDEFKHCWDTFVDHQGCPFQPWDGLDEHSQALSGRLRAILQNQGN
APOBEC3G inh: blocks human APOBEC3G single-stranded DNA deamination; Q9HC16; recombinant A3G, ssDNA deamination FAM/TAMRA fluorescence; inhibition, % at 20 µM; 0.28% of 330,000 active;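 active means inhibition of at least 40% at 20 µM, with no more than 30% in the related APOBEC3A deaminase screen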
Target sequence (Q9HC16 whole entry, looked up): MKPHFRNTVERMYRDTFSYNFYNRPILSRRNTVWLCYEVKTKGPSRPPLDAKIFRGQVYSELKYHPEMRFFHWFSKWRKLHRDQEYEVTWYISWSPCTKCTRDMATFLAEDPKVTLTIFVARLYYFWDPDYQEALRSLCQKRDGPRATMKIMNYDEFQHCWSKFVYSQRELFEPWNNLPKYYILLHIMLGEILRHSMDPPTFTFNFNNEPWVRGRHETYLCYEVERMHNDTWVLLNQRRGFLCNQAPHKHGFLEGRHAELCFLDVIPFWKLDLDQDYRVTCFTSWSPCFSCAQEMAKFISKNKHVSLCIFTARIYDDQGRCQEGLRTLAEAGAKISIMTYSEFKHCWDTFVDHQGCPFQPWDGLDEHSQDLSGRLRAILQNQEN
Cardio protect: protects H9c2 cardiomyocytes from peroxide injury; AID 588492; H2O2 injury protection, ATPLite, 2 h; protection from H2O2 cell death, % at 20 µM; 0.63% of 360,000 active;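 active means compounds giving at least 50% protection of heart cells from peroxide-induced death in the single-dose screen, raw or plate-pattern-corrected value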
H9c2 TAG inh: reduces triacylglycerol accumulation in H9c2 cells. Nile Red lipid (TAG) fluorescence; cells loaded with 200 µM oleic acid. 0.66% of 230,000 active. inhibition, % at 12.5 µM;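 active means pattern-corrected inhibition of lipid staining of at least 50% with the nuclear-stain viability signal not falling by more than 50%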
PfG6PD inh: PfG6PD (Plasmodium falciparum) enzyme inhibition | inhibition, % at 20 µM | PfGluPho enzyme, NADPH resazurin-diaphorase fluorescence | 0.78% of 350,000 active;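 active means inhibition reaching at least a set limit at 20 µM in the primary screen, cut at about 59% in these data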
NadD block: NadD (S. aureus) enzyme inhibition; purified NadD enzyme, colorimetric absorbance read-out; inhibition, % at 20 µM; 0.78% of 360,000 active; in the data active means inhibition above about 26%
Large screens that a line does not name were inactive.

Cn1c(SCC(=O)N/N=C/C=C\c2ccco2)nc2ccccc21	PfG6PD inh 62 (no result: H9c2 TAG inh)
CCCn1nc(C(=O)OCC(=O)c2c(N)n(C)c(=O)n(C)c2=O)c2ccccc2c1=O	Cardio protect 60.8
Cc1nc2ccccc2c2oc(C(=O)Nc3ccc(C(C)C)cc3)cc12	none
CCN(CC)c1ccc(C=C(c2nnnn2-c2ccc(C)cc2)c2nnnn2-c2ccc(C)cc2)cc1	none (no result: H9c2 TAG inh)
O=C(N/N=C/c1cc([N+](=O)[O-])ccc1O)c1cccc2cc[nH]c12	H9c2 TAG inh 61
C=CCn1cnc2c(c1=O)c1nc3ccccc3nc1n2/N=C/c1ccccn1	Cardio protect 97.8 (no result: APOBEC3A inh, APOBEC3G inh, H9c2 TAG inh)
COc1ccccc1NS(=O)(=O)c1ccc2oc(SCC(=O)N3CCNC3=O)nc2c1	Cardio protect 54
CC1(C)CC(=O)C2=C(C1)NC(Nc1nc3ccccc3o1)=NC21CCCCC1	none (no result: H9c2 TAG inh)
Cc1ccc(NC(=O)c2cc(NC(=O)c3ccco3)ccc2N2CCOCC2)cc1	none
CC(C)[C@H](NC(=O)c1ccccc1)C(=O)OCC(=O)c1c(N)n(C)c(=O)n(C)c1=O	none
Cn1c(=O)c2cc(NC(=O)NCc3ccccc3)ccc2n1Cc1cccc(C(F)(F)F)c1	none (no result: APOBEC3A inh, APOBEC3G inh, PfG6PD inh)
COc1ccc(C(=O)N(C)CCCC2CCCC2)cc1OC1CCN(C(C)C)CC1	none
O=C(NNC(=S)NC(=O)c1ccccc1[N+](=O)[O-])c1ccccc1	none
CC(C)(CO)CNC(=O)c1ccc(OC2CCN(C(=O)C3CC3)CC2)cc1	none
CC(=O)Nc1ccc(S(=O)(=O)N2CCN(Cc3cccs3)CC2)cc1	none
O=c1[nH]cc(N=Cc2cc(Cl)cc(Cl)c2O)c(=O)[nH]1	Cardio protect 49
O=C(Cn1nc(C(=O)O)c2ccccc2c1=O)c1c[nH]c2ccccc12	Cardio protect 57.1
OC(CN1CCCCC1)c1ccc2c3c(cccc13)CC2 (stereo not drawn)	none (no result: APOBEC3A inh, APOBEC3G inh)
C=CCn1c(SCC(=O)c2ccc(O)c(O)c2)nnc1-c1cccc(Cl)c1	Cardio protect 54.6
CCOC(=O)c1sc(N2N=C(C)/C(=C\c3ccc(OCC(=O)OC)cc3)C2=O)nc1C	Cardio protect 58.1 (no result: H9c2 TAG inh)
O=c1cc(-c2cccnc2)oc2c1ccc1ccccc12	Cardio protect 75.9
CN(Cc1ccccc1)C(=O)c1[nH]c(C(F)(F)F)nc1-c1ccccc1	none (no result: APOBEC3A inh, APOBEC3G inh, H9c2 TAG inh, PfG6PD inh)
CCOC(=O)CN1C(=O)S/C(=C/c2ccc(OC)c([N+](=O)[O-])c2)C1=O	none (no result: H9c2 TAG inh)
Cc1nn(-c2ccccc2)c(Cl)c1C(=O)NNC(=O)c1ccccc1O	Cardio protect 57
COc1cc(NC(=O)COC(=O)CO/N=C(\C)c2ccc3c(c2)OCO3)cc(OC)c1OC	none
C=CCN1C(=O)/C(=C/c2ccc(O)c(OC)c2)S/C1=N/c1nccs1	Cardio protect 51 (no result: H9c2 TAG inh)
COc1cccc(N=Nc2ccc(O)c3ncccc23)c1	NadD block 34.3 (no result: H9c2 TAG inh)
COc1ccc(-n2c3c(cc(C(=O)NCC(=O)c4ccccc4)c2=O)C(=O)CC(C)(C)C3)cc1	none (no result: H9c2 TAG inh)
Cc1ccc(OCC(=O)Nc2nc(-c3ccccn3)cs2)c(C)c1	Cardio protect 53.0
Cc1ccc(NC(=O)CCc2nc3ccccc3c(=O)[nH]2)cc1S(=O)(=O)N1CCOCC1	Cardio protect 86.2
COC(=O)COc1ccc2c(c1)O/C(=C\c1ccco1)C2=O	none (no result: H9c2 TAG inh)
CCC(=C(c1ccc(OC)cc1)c1ccc(OC)cc1)c1cn(CC(O)CN2CCN(C)CC2)c2ccccc12 (stereo not drawn)	none (no result: APOBEC3A inh, APOBEC3G inh, H9c2 TAG inh)
COc1ccc(C(=O)N2CCC2(C)C(=O)O)cc1C(F)(F)F (stereo not drawn)	none (no result: APOBEC3A inh, APOBEC3G inh, PfG6PD inh)
COc1cc(C2C(C#N)=C(C)NC3=C2C(=O)c2ccccc23)cc(OC)c1OC (stereo not drawn)	Cardio protect 128 (no result: H9c2 TAG inh)
COc1ccc(/C=C(\NC(=O)c2cccs2)C(=O)NN)cc1OC	none (no result: H9c2 TAG inh)
CCOc1cc(Br)cc(/C=C2\SC(=Nc3ccccc3)NC2=O)c1O	NadD block 36.2
CC1(C)CC(=O)C2=C(C1)c1c(ccc3ccccc13)NC2c1cc([N+](=O)[O-])cc([N+](=O)[O-])c1O (stereo not drawn)	none (no result: H9c2 TAG inh)
COCCNC(=O)COC(=O)c1ccc(OCC(=O)Nc2ccccc2OC)c(OC)c1	Cardio protect 56.3
COc1ccc(C(=O)n2cnc3ccccc32)cc1	none (no result: H9c2 TAG inh)
CCC(C)(C)n1nnnc1C(c1ccc2ncccc2c1)N1CCN(c2nc3ccccc3s2)CC1 (stereo not drawn)	none (no result: H9c2 TAG inh)
CC1CCC2C(C1)OS(=O)(=O)NC2(C)C (stereo not drawn)	none (no result: Cardio protect, H9c2 TAG inh, PfG6PD inh, NadD block)
COc1cc2c(C#CCCCO)c(-c3ccsc3)oc(=O)c2cc1OC	Cardio protect 68.5
Cc1ccc(S(=O)(=O)Nc2ccc(O)c3ncccc23)cc1	Cardio protect 51.5
COc1ccc(Nc2nc(C(=O)N3CCc4cc(OC)c(OC)cc4C3)cs2)cc1	Cardio protect 73.8
O=C(COc1ccc([N+](=O)[O-])cc1)Nc1nc(-c2ccccn2)cs1	Cardio protect 71.3
CCOC(=O)C1=C(C)N=c2s/c(=C\c3ccc(OC(C)=O)cc3)c(=O)n2C1/C=C/c1ccccc1 (stereo not drawn)	none (no result: H9c2 TAG inh)
CC(Cc1n[nH]c(=S)o1)c1ccccc1 (stereo not drawn)	none
Cc1ccc(S(=O)(=O)/N=C2/NC(=O)/C(=C\c3cc(Br)cc(Br)c3O)S2)cc1	NadD block 40.6
CC1(C(=O)Nc2cccc3c2CCCC3)CCN1C(=O)c1cccc(F)c1 (stereo not drawn)	none (no result: APOBEC3A inh, APOBEC3G inh, PfG6PD inh)
Oc1ccc(N=Cc2ccc(O)c(O)c2)cc1	PfG6PD inh 67.3
Cc1ccc(C)c(Sc2ccc(NC(=O)CCl)cc2)c1	none (no result: Cardio protect, H9c2 TAG inh, NadD block)
COc1ccc(C(=O)NC2CCN(CC(=O)NC3CCCCC3)CC2)cc1	none (no result: H9c2 TAG inh)
CN(C)CCCN1C(=O)C2CCc3[nH]c4ccccc4c3C2C1=O (stereo not drawn)	none
Cc1cc(C(C#N)c2ccc(Cl)cc2)c(Cl)cc1NC(=O)c1cc(I)cc(I)c1O (stereo not drawn)	NadD block 51.5
O=C(OCC(=O)N1CCc2ccccc21)c1n[nH]c(=O)c2ccccc12	Cardio protect 73
COc1cc(C)cc2oc(=O)c(CC(=O)N3CCN(C(=O)C4COc5ccccc5O4)CC3)c(C)c12 (stereo not drawn)	Cardio protect 47.0 (no result: H9c2 TAG inh)
Cc1ccc(Nc2nc3ccc(Cl)cc3n3cnnc23)cc1F	none (no result: H9c2 TAG inh)
COc1ccc2nc(Nc3nc(CSc4nc5ccccc5[nH]4)cc(=O)[nH]3)nc(C)c2c1	Cardio protect 69.7 (no result: H9c2 TAG inh)
O=C(N/N=C/c1ccc(O)c(O)c1O)/C(=C/c1ccc([N+](=O)[O-])cc1)NC(=O)c1ccccc1	Cardio protect 61, PfG6PD inh 84, NadD block 44
NC(=O)N=Nc1c(O)[nH]c2ccc([N+](=O)[O-])cc12	none
CCC(CC)=N/N=C/c1c(O)n(CC)c2cc(C3=NNC(=O)CC3)ccc12	none
CC(C)(C)c1nnc(N/N=C/c2cc(Br)ccc2O)n(N)c1=O	Cardio protect 76 (no result: APOBEC3A inh, APOBEC3G inh, H9c2 TAG inh)
C(=N\Nc1nc2ccccc2[nH]1)/c1cccc2nccnc12	Cardio protect 50.7, H9c2 TAG inh 52.2
O=C(Nc1ccccc1N1CCCCC1)c1cc(S(=O)(=O)N2CCOCC2)ccc1Cl	none

Screens deposited in PubChem BioAssay by Sanford-Burnham Center for Chemical Genomics.
